A selection: hits, their analogues and other compounds. The true share with any hit is near 5%.
CHT block – inhibits the human high affinity choline transporter; Q9GZV3; CHT-expressing cells, membrane potential dye, choline response; hits give low values; B-score at 10 µM; 310,000 compounds, 0.86% hits;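 active = B-score over 3 SD under the library average, and starting fluorescence ratio not unusually high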;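 note: choline stimulus applied at its EC90 after an EC20 pre-addition; B-score computed on integrated fluorescence ratio after choline addition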
PREPL inh – inhibits the human prolyl oligopeptidase-like enzyme; Q4J6C6; recombinant PREPL, fluorescence polarization activity-based probe; inhibition, % at 5.96 µM; 320,000 compounds, 0.68% hits; AID 2751;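 note: 0% = enzyme with DMSO and 100% = wells lacking enzyme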
AI-2 QS modul – Vibrio harveyi AI-2 quorum sensing modulation. Vibrio harveyi JMH597 AI-2 luminescence/OD600 ratio, 9 h; hits give low values; strain lacks LuxN and CqsS sensors; 0 = neutral-control median. activity change, % at 7.5 µM. 300,000 compounds, 0.4% hits. AID 2094; in the data active = activity change below about -75%, passing the limit was not always enough;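 note: luminescence divided by OD600 gain over 9 h not by final OD600 alone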
ALR inh – blocks human ALR sulfhydryl oxidase activity. purified ALR, DTT oxidation, H2O2 HRP-luminol luminescence. inhibition, % (no concentration beside the values). 290,000 compounds, 3.8% hits. P55789;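 active = mean replicate inhibition above about 79%, with every replicate also reaching it, limit read from the data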
Target sequence (P55789 whole entry, looked up): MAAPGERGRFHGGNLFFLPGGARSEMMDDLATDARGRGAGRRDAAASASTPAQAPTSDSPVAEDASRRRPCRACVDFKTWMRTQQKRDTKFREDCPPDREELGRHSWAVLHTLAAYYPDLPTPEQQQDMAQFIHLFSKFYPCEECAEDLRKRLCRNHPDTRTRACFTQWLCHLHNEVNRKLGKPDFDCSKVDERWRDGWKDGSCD
CHT PAM – allosterically activates the human high affinity choline transporter; AID 488977; 310,000 compounds, 0.49% hits; Q9GZV3; B-score at 10 µM; CHT-expressing cells, membrane potential dye, choline EC20; hits give high values; LV-AA mutant CHT in HEK293 cells;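 active = initial fluorescence not abnormally high and integrated response B-score, plate-corrected, over 3 SD above library mean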
PREPL inh cf – human PREPL inhibition, confirmation. 2,000 compounds, 67% hits. recombinant PREPL, fluorescence polarization activity probe. AID 2803. shares compounds with PREPL inh. inhibition, % at 5.96 µM;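 note: 0% = protein with DMSO and 100% = wells lacking protein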
CHT inh conf – human CHT inhibition, confirmatory screen; shares compounds with CHT block; CHT-expressing cells, choline membrane potential dye; LV-to-AA substituted CHT, HEK293 cells; CHT activity remaining % of control (hits give low values), % at 10 µM; 2,400 compounds, 70% hits; AID 493221;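 active = choline transporter activity left, mean of duplicates at 10 µM, below buffer-only control mean minus 3 SD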;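 note: depolarization triggered by choline at its EC90 following an EC20 pre-addition; 0% = hemicholinium-3 full block and 100% = buffer-only control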
HEK293 CHT ctr – CHT inhibitor counter-screen hit in parental HEK293 cells | 2,400 compounds, 4% hits | shares compounds with CHT block | membrane potential ratio readout (active if shifted either direction beyond buffer ±3SD; no single direction) at 10 µM | AID 493222 | membrane potential dye, choline response; active = decrease or increase beyond buffer ±3SD;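 note: parental cells lack the transporter so any hit is non-specific; ratio is peak minus trough fluorescence over baseline after EC90 choline challenge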
CHT activ conf – human CHT activation, confirmatory screen; shares compounds with CHT PAM; CHT-expressing cells, membrane potential dye fluorescence (FDSS); % of choline EC20–EC90 response window; HEK293 expressing CHT LV-AA mutant; choline added at its EC20; activation, % at 10 µM; 2,500 compounds, 91% hits;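 active = primary screen active, with duplicate mean activation above negative control mean plus 3 SD, cut at about 11% in these data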
HEK293 MP dye – counter-screen for CHT activators: effect in parental HEK293 cells | shares compounds with CHT PAM | membrane potential dye fluorescence (FDSS); measured after EC20 choline addition | ratio readout change at 10 µM, hits read low | 2,500 compounds, 62% hits;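 active = duplicate-averaged ratio beyond 3 SD from buffer wells, up or down, though filed actives are nearly all decreases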
Numbers without * were called inactive; i = inactive; nt = no result shown. Cut-off read from the data, not from the text of the source, unless noted: active = inhibition above about 43%; inactive = the rest.

SMILES | CHT block | PREPL inh | AI-2 QS modul | ALR inh | CHT PAM | PREPL inh cf | CHT activ conf | HEK293 MP dye | others
CCCN(CC(=O)Nc1ccccc1OC)C(=O)c1ccc2[nH]c3c(c2c1)CC(C)CC3 (stereo unspecified) | nt | 6 | nt | -10 | nt | nt | nt | nt
CNc1nc(Cl)c(SC)c(NCc2cccc(OC)c2)n1 | i | 0 | 15 | -1 | i | nt | nt | nt
CSc1ccc(/C=C/C(=O)NC(=O)c2ccccc2O)cc1 | i | 14 | 38 | 13 | i | nt | nt | nt
c1ccc(CCNc2c3c(nc4ncnn24)CCC3)cc1 | -7.1* | 22 | 11 | -4 | i | nt | nt | nt | CHT inh conf=44%*;HEK293 CHT ctr=i
S=c1[nH]nc(-c2ccco2)n1/N=C/c1ccc(Cl)cc1Cl | i | 7 | 39 | 73 | i | nt | nt | nt
CCOc1ccc(Nc2nc(NCC3CCCO3)c3ccccc3n2)cc1 (stereo unspecified) | i | 59* | 18 | 22 | i | 56* | 23* | -31*
O=C(NNc1ccc([N+](=O)[O-])cc1[N+](=O)[O-])c1ccco1 | -7.5* | 2 | 20 | 98* | i | nt | nt | nt | CHT inh conf=67%*;HEK293 CHT ctr=i
CCOC(=O)c1c(/N=C/c2cc([N+](=O)[O-])ccc2O)sc(C)c1C | -5* | 1 | 26 | 98* | i | nt | nt | nt | CHT inh conf=i;HEK293 CHT ctr=i
C/C(=N\NC(=O)CNC(=O)c1ccncc1)c1ccc(C)cc1 | i | -3 | 28 | -4 | i | nt | nt | nt
O=C(/C=C/c1ccco1)Nc1ccc2c(c1)OCO2 | i | 9 | -14 | 3 | i | nt | nt | nt
CC1CCC(C(C)C)C(OC(=O)C[n+]2cc(-c3ccc(Cl)cc3)n3c2CCCCC3)C1 (stereo unspecified) | i | 47* | 39 | -3 | 13* | 44* | 64* | i
O=C(Nc1cc(Cl)cc(Cl)c1)C1CCCC1 | i | -8 | 11 | -1 | i | nt | nt | nt
COc1ccc(N2CCN(C(=O)c3cn(C)c(=O)c4c3c3ccccc3n4C)CC2)cc1 | i | 41 | 20 | 51 | i | nt | nt | nt
Cc1c(Cl)cccc1NC(=O)COC(=O)c1c2c(nc3ccccc13)CCN(Cc1ccccc1)C2 | i | 51* | 29 | nt | i | 46* | 21* | i
CCCCCCCCCCCCCCCC[N+](C)(C)CCN(Cc1ccc(OC)cc1)c1ncccn1 | i | 60* | nt | 19 | i | 63* | 18* | -60*
CCN1/C(=C2/SC(=S)N(NC(C)=O)C2=O)Sc2ccc(OC)cc21 | i | 10 | 31 | 67 | i | nt | nt | nt
c1ccc(-c2nc(NCc3ccco3)c3ccccc3n2)nc1 | i | 47* | 42 | 6 | 7* | 47* | 42* | -46*
Cc1ccc2c(c1)c1c3n2CCN(CC(O)CNC(C)C)C3CCC1 (stereo unspecified) | i | 44* | nt | nt | i | 31 | 17* | -31*
CCN(CC)CCNc1ccc(CO)c2sc3ccccc3c(=O)c12 | i | 45* | 31 | 47 | 6.4* | 58* | 44* | -49*
CCCCNC(=O)c1ccc(CS(=O)(=O)c2ccc(OC)cc2)o1 | i | 1 | 17 | nt | i | nt | nt | nt
Brc1ccc(-c2csc(-c3c[nH]c4ccccc34)n2)cc1 | i | 14 | 3 | -4 | i | nt | nt | nt
COC(=O)c1[nH]c2ccc(C)cc2c1NC(=O)CN1CCCC(C)(C)C1 | i | -7 | 3 | -1 | i | nt | nt | nt
CCN(CC)CCCC(C)NC(=O)c1c(NC(=O)c2ccccc2)sc2c1CCCC2 (stereo unspecified) | -7.6* | 46* | 9 | nt | i | 40 | nt | nt | CHT inh conf=39%*;HEK293 CHT ctr=i
CCOc1ccc(N2C(=O)CSC2=S)cc1 | i | 10 | 0 | -41 | i | nt | nt | nt
O=C(CS(=O)c1ccc(C(F)(F)F)cc1[N+](=O)[O-])Oc1ccccc1 (stereo unspecified) | -5* | 53* | 41 | 99* | i | 52* | nt | nt | CHT inh conf=-5.7%*;HEK293 CHT ctr=i
SMILES | CHT block | PREPL inh | AI-2 QS modul | ALR inh | CHT PAM | PREPL inh cf | CHT activ conf | HEK293 MP dye | others
COc1ccc(CCC(=O)Nc2cc(S(=O)(=O)N3CCOCC3)ccc2OC(C)C)cc1 | nt | 20 | nt | -7 | nt | nt | nt | nt
Cc1cccc(N2C(=O)C(O)=C(C(=O)c3cccs3)C2c2ccc(F)cc2)n1 (stereo unspecified) | i | 16 | 22 | 4 | i | nt | nt | nt
O=C(NCCc1ccc(F)cc1)c1cc([N+](=O)[O-])ccc1N1CCOCC1 | i | 21 | nt | -4 | i | nt | 2 | i
CC[n+]1ccc(C)c2cc(P(=O)(c3ccccc3)c3ccccc3)ccc21 | i | 57* | 9 | -18 | 7.8* | 41 | 58* | -42*
Cc1c(CCOC(=O)c2cc([N+](=O)[O-])cc([N+](=O)[O-])c2)sc[n+]1CC(=O)c1ccccc1 | i | 56* | 28 | -29 | i | 50* | 32* | i
O=C(CCNC(=O)c1ccco1)Nc1ccc(Cl)c(C(F)(F)F)c1 | i | -8 | 23 | -1 | i | nt | nt | nt
CCOC(=O)C1(CCOc2ccccc2)CCN(Cc2cc(OC)ccc2OC)CC1 | i | 50* | 5 | nt | i | 39 | 30* | i
CCC(=O)c1ccc2c(c1)N(CCCN(C)C)c1ccccc1S2 | i | 64* | 3 | 98* | 9.1* | 55* | 29* | -45*
CCCCCc1cc(=O)oc2c(C(CCN3CCCC3)c3ccc(N(C)C)cc3)c(OC)cc(OC)c12 (stereo unspecified) | -6.3* | 50* | 3 | nt | i | 49* | nt | nt | CHT inh conf=i;HEK293 CHT ctr=i
COc1cc(S(=O)(=O)Nc2ccc(C)cc2)ccc1N=Cc1c(C)[nH]n(-c2ccc(C)cc2)c1=O | i | -5 | 4 | -6 | i | nt | nt | nt
Cn1c(N/N=C/c2c[nH]c3ccccc23)nc2ccccc21 | i | 53* | 21 | 98* | i | 65* | 33* | -59*
COc1ccc2c(c1OC)C(=O)OC2N1C(=O)CC[C@H]1C(=O)Nc1ccc(F)cc1F (stereo partly specified) | i | 1 | 44 | nt | i | nt | nt | nt

High-throughput results from PubChem BioAssay.
